ChEMBL document CHEMBL1961873, “Compounds: GSK PKIS; Assays: Nanosyn kinase panel” (2012)

Tests used:
[1] = system: Tyrosine-protein kinase ABL1 (Homo sapiens), P00519 [T315I]; details: at 1 µM
[2] = system: Tyrosine-protein kinase ABL1 (Homo sapiens), P00519 [Y253F]; details: at 0.1 µM
[3] = system: Tyrosine-protein kinase ABL1 (Homo sapiens), P00519 [Y253F]; details: at 1 µM
[4] = biological target: Tyrosine-protein kinase ABL1 (Homo sapiens) (UniProt P00519); details: at 0.1 µM
[5] = biological target: Tyrosine-protein kinase ABL1 (Homo sapiens) (UniProt P00519); details: at 1 µM
[6] = biological target: ALK tyrosine kinase receptor (Homo sapiens) (UniProt Q9UM73); details: at 0.1 µM
[7] = biological target: ALK tyrosine kinase receptor (Homo sapiens) (UniProt Q9UM73); details: at 1 µM
[8] = biological target: Tyrosine-protein kinase ABL2 (Homo sapiens) (UniProt P42684); details: at 0.1 µM
[9] = biological target: Tyrosine-protein kinase ABL2 (Homo sapiens) (UniProt P42684); details: at 1 µM
[10] = biological target: Tyrosine-protein kinase receptor UFO (Homo sapiens) (UniProt P30530); details: at 0.1 µM
[11] = biological target: Tyrosine-protein kinase receptor UFO (Homo sapiens) (UniProt P30530); details: at 1 µM
[12] = biological target: Tyrosine-protein kinase Blk (Homo sapiens) (UniProt P51451); details: at 0.1 µM
[13] = biological target: Tyrosine-protein kinase Blk (Homo sapiens) (UniProt P51451); details: at 1 µM
[14] = biological target: T1, Cytoplasmic tyrosine-protein kinase BMX (Homo sapiens) (UniProt P51813); details: at 0.1 µM
T1 sequence (whole entry): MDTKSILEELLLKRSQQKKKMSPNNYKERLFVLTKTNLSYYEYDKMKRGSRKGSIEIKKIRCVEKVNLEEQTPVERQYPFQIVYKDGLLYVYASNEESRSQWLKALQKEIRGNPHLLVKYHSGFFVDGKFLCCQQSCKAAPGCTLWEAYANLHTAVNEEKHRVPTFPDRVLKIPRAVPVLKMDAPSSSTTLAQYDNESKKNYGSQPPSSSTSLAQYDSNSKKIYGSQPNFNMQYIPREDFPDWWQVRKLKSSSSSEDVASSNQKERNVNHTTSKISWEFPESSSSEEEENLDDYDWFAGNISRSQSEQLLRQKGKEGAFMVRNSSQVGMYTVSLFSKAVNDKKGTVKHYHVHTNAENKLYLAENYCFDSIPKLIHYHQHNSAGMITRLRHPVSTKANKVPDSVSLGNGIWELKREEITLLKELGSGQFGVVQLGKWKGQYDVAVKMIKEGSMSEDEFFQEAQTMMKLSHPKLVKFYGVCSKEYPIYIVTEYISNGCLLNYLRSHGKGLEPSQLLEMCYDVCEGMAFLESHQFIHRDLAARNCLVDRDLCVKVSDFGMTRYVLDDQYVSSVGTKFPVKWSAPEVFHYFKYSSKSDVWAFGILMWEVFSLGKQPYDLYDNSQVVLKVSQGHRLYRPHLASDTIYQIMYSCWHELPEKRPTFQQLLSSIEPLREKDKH

[15] = biological target: T1, Cytoplasmic tyrosine-protein kinase BMX (Homo sapiens); details: at 1 µM
[16] = biological target: Protein-tyrosine kinase 6 (Homo sapiens) (UniProt Q13882); details: at 0.1 µM
[17] = biological target: Protein-tyrosine kinase 6 (Homo sapiens) (UniProt Q13882); details: at 1 µM
[18] = biological target: Tyrosine-protein kinase BTK (Homo sapiens) (UniProt Q06187); details: at 0.1 µM
[19] = biological target: Tyrosine-protein kinase BTK (Homo sapiens) (UniProt Q06187); details: at 1 µM
[20] = biological target: Tyrosine-protein kinase CSK (Homo sapiens) (UniProt P41240); details: at 0.1 µM;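 also: value given is the averaged percent inhibition of CSK kinase activity, from the GSK PKIS kinase inhibitor set screening panel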
Chain of Tyrosine-protein kinase CSK (Homo sapiens) (P41240 2-450 limits assumed): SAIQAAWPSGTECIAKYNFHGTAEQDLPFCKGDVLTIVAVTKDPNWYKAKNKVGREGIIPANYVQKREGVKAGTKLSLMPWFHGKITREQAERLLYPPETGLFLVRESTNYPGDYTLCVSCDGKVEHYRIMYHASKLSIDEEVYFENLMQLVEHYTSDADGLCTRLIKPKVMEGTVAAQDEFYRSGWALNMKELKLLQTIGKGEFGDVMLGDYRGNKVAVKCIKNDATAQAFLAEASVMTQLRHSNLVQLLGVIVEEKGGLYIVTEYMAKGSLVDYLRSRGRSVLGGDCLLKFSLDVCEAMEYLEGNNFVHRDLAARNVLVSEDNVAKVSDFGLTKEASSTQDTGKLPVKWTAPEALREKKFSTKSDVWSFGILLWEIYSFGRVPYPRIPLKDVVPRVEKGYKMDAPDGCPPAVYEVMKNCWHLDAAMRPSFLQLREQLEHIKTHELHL

Chain of Tyrosine-protein kinase BTK (Homo sapiens) (Q06187 whole entry): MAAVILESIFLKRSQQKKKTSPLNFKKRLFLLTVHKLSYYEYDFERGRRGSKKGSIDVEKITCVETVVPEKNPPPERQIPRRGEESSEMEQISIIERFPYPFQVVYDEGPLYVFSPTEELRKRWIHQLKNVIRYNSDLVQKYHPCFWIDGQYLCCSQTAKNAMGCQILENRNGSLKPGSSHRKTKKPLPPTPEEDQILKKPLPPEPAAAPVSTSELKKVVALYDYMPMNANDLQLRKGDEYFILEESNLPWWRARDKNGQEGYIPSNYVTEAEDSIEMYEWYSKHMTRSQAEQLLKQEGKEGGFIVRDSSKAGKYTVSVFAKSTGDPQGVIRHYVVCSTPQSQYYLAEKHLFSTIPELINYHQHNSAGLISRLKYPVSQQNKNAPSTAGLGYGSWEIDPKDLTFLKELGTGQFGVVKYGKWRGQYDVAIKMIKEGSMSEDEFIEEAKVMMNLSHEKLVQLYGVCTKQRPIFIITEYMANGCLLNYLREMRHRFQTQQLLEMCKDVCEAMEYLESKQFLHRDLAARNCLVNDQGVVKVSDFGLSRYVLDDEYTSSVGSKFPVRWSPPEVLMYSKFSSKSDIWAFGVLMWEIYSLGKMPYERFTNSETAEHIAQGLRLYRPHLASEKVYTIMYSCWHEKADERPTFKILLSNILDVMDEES
Chain of Tyrosine-protein kinase Blk (Homo sapiens) (P51451 2-505 limits assumed): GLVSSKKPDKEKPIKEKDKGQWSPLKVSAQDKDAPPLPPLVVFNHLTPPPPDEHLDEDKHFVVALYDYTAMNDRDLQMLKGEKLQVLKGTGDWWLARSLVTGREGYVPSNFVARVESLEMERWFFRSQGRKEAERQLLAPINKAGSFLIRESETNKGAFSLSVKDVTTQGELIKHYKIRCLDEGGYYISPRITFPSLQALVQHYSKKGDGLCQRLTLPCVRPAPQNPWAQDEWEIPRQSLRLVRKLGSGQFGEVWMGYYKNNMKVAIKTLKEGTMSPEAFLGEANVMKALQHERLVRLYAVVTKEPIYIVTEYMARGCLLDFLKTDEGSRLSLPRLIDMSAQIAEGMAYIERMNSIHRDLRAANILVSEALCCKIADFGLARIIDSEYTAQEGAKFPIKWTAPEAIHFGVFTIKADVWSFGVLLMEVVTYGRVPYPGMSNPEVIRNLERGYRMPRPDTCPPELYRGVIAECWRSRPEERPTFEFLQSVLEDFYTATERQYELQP
Chain of ALK tyrosine kinase receptor (Homo sapiens) (Q9UM73 19-1620 limits assumed): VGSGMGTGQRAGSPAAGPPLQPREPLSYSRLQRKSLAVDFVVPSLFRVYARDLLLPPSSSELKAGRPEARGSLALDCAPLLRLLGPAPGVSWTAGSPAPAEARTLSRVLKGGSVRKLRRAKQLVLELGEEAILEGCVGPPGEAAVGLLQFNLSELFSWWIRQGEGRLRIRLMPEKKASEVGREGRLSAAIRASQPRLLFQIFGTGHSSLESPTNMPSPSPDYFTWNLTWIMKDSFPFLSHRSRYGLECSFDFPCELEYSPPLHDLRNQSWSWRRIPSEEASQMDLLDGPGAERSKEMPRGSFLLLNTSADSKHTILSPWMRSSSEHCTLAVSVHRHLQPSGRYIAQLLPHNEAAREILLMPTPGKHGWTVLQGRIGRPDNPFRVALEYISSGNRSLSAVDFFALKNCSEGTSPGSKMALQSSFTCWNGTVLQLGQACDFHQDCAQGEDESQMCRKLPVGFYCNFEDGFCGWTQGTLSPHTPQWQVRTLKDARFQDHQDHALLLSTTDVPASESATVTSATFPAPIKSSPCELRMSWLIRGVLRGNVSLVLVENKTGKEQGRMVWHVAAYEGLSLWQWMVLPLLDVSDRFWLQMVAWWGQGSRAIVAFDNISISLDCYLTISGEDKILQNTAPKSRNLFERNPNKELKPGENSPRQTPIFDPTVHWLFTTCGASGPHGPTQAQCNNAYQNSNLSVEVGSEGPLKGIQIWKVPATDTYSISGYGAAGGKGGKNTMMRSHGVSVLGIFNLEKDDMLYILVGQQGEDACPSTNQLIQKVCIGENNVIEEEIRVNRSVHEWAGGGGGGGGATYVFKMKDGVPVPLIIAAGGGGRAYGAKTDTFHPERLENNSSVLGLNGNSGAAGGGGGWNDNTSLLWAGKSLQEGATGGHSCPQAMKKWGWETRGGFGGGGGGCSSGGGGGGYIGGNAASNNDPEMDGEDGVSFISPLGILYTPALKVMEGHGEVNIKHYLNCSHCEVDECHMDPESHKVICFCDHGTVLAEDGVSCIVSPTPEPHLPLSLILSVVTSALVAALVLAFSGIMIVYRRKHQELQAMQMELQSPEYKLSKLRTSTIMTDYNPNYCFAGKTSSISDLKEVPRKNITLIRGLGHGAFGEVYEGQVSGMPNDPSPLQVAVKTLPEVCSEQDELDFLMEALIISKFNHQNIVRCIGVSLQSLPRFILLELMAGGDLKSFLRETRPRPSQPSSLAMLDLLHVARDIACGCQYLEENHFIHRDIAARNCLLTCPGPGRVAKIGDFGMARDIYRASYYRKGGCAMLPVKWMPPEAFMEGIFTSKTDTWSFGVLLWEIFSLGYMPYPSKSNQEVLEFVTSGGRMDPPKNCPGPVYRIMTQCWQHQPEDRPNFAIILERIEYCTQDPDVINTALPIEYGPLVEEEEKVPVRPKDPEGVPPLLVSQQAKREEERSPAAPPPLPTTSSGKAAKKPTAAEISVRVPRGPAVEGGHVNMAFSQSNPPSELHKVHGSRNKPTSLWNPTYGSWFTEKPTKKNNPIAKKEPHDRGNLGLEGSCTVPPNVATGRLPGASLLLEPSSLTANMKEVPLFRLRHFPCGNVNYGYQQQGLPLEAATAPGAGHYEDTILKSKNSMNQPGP
Chain of Tyrosine-protein kinase ABL2 (Homo sapiens) (P42684 whole entry): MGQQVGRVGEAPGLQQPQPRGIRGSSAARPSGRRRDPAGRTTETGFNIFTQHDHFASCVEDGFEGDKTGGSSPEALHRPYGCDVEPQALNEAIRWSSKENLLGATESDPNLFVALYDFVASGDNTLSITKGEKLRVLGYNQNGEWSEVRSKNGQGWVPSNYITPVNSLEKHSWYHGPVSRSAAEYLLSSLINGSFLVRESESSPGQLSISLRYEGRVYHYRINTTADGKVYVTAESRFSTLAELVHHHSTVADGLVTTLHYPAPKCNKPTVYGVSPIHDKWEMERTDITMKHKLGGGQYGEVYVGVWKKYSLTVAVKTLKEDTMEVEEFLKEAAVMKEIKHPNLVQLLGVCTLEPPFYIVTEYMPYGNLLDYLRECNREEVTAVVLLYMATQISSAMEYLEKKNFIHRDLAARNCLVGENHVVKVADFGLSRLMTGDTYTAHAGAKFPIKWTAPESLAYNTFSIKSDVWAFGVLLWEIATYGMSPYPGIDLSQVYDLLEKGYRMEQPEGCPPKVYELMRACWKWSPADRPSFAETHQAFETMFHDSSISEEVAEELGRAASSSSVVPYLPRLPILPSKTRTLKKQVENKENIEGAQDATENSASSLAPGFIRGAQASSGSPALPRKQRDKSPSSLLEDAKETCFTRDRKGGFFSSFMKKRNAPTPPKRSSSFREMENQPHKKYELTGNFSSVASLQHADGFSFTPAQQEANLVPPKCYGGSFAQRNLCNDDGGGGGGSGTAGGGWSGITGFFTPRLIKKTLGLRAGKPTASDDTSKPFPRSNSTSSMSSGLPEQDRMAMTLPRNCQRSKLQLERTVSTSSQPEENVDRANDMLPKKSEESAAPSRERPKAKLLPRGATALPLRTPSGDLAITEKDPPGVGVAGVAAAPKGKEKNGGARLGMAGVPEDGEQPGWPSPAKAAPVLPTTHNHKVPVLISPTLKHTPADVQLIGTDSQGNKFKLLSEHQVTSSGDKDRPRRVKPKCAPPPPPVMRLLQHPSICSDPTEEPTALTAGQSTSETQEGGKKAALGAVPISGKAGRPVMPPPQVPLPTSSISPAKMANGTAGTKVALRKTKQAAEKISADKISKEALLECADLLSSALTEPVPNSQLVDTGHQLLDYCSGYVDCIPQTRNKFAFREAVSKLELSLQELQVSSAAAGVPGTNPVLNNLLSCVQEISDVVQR
Chain of Protein-tyrosine kinase 6 (Homo sapiens) (Q13882 whole entry, looked up): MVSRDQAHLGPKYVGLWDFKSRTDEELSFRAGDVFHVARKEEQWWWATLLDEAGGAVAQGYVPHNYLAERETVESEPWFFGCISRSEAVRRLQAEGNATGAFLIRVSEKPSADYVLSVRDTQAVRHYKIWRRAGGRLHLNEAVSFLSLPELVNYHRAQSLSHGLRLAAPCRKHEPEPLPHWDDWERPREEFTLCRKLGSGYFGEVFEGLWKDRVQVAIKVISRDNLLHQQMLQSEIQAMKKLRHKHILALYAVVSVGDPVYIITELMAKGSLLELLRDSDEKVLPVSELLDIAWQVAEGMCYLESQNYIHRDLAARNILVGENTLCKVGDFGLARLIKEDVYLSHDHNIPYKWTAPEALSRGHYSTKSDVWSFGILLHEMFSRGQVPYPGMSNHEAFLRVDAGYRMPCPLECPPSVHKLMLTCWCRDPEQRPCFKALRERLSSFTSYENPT

COc1cc(Nc2ncc3c(C)nc(-c4cccc(Oc5ccccc5)c4)n3n2)cc(OC)c1OC
inhibition [1]: 3.35%
inhibition [2]: 4.25%
inhibition [3]: 2.77%
inhibition [4]: 2.33%
inhibition [5]: 3.84%
inhibition [6]: 1.5%
inhibition [7]: 12.7%
inhibition [8]: 2.57%
inhibition [9]: 0.57%
inhibition [10]: 0.02%
inhibition [11]: 4.22%
inhibition [12]: 0.63%
inhibition [13]: 4.56%
inhibition [14]: 0.46%
inhibition [15]: 4.17%
inhibition [16]: 1.26%
inhibition [17]: 1.89%
inhibition [18]: 1.08%
inhibition [19]: 1.57%
inhibition [20]: 4.01%

COc1cc(Nc2ncc(-c3ccccc3)o2)cc(OC)c1OC
inhibition [1]: 22.3%
inhibition [2]: 16.7%
inhibition [3]: 69.2%
inhibition [4]: 7.54%
inhibition [5]: 52.3%
inhibition [6]: -2.74%
inhibition [7]: -0.68%
inhibition [8]: 9.54%
inhibition [9]: 52.1%
inhibition [10]: -0.73%
inhibition [11]: -1.68%
inhibition [12]: 4.17%
inhibition [13]: 41.1%
inhibition [14]: 2.78%
inhibition [15]: 8.49%
inhibition [16]: 0.16%
inhibition [17]: 4.16%
inhibition [18]: -0.88%
inhibition [19]: 0.25%
inhibition [20]: -1.07%

N#Cc1ccc(Oc2nccc(-c3c(-c4ccc(F)cc4)ncn3C3CCNCC3)n2)cc1
inhibition [1]: 5.17%
inhibition [2]: 2.11%
inhibition [3]: 5.93%
inhibition [4]: 3.72%
inhibition [5]: 5.42%
inhibition [6]: 3.58%
inhibition [7]: 5.33%
inhibition [8]: 1.9%
inhibition [9]: 6.94%
inhibition [10]: -5.46%
inhibition [11]: -3.22%
inhibition [12]: 2.21%
inhibition [13]: 3.73%
inhibition [14]: 3.25%
inhibition [15]: 4.26%
inhibition [16]: 4.1%
inhibition [17]: 4.81%
inhibition [18]: -1.09%
inhibition [19]: 0.54%
inhibition [20]: 0.79%

Cc1ccc(C(=O)NC(C)C)cc1-c1ccc(C(=O)NCC2CC2)cc1
inhibition [1]: 0.58%
inhibition [2]: -2.81%
inhibition [3]: -0.96%
inhibition [4]: 0.14%
inhibition [5]: 1.26%
inhibition [6]: -4.4%
inhibition [7]: -3.45%
inhibition [8]: -2.09%
inhibition [9]: -0.41%
inhibition [10]: 2.35%
inhibition [11]: 4.77%
inhibition [12]: -1.25%
inhibition [13]: -1.6%
inhibition [14]: -4.33%
inhibition [15]: -4.09%
inhibition [16]: -3.3%
inhibition [17]: -4.09%
inhibition [18]: -0.46%
inhibition [19]: -1.32%
inhibition [20]: -7.18%

Nc1nccc(-c2c(-c3ccc(F)cc3)ncn2C2CCC(O)CC2)n1 (stereo not given)
inhibition [1]: 42.7%
inhibition [2]: 1.83%
inhibition [3]: 24.4%
inhibition [4]: 1.2%
inhibition [5]: 36.8%
inhibition [6]: -2.24%
inhibition [7]: 2.88%
inhibition [8]: 0.37%
inhibition [9]: 30.3%
inhibition [10]: 2.47%
inhibition [11]: 6.29%
inhibition [12]: 0.25%
inhibition [13]: 5.98%
inhibition [14]: -2.32%
inhibition [15]: 3.78%
inhibition [16]: 1.95%
inhibition [17]: 14%
inhibition [18]: -0.78%
inhibition [19]: 1.08%
inhibition [20]: -1.06%

C[C@@H](Oc1cc(-n2cnc3ccc(OCC4CCN(C)CC4)cc32)sc1C(N)=O)c1ccccc1Cl
inhibition [1]: 9.89%
inhibition [2]: 2.53%
inhibition [3]: 11%
inhibition [4]: 5.81%
inhibition [5]: 14%
inhibition [6]: 8.57%
inhibition [7]: 24.5%
inhibition [8]: 8.53%
inhibition [9]: 12.4%
inhibition [10]: -5.23%
inhibition [11]: 3.11%
inhibition [12]: 2.92%
inhibition [13]: 10.4%
inhibition [14]: 0.11%
inhibition [15]: 2.71%
inhibition [16]: 5.93%
inhibition [17]: 6.07%
inhibition [18]: 0%
inhibition [19]: 0.95%
inhibition [20]: 5.15%

CNC(=O)c1cncc(/C=C/c2c(C)cccc2C)c1
inhibition [1]: 2.52%
inhibition [2]: 21.9%
inhibition [3]: 70.3%
inhibition [4]: 6.54%
inhibition [5]: 57.3%
inhibition [6]: -3.56%
inhibition [7]: -1.77%
inhibition [8]: 7.09%
inhibition [9]: 51.3%
inhibition [10]: -0.01%
inhibition [11]: 3.27%
inhibition [12]: -1.68%
inhibition [13]: 16.2%
inhibition [14]: 6.81%
inhibition [15]: 42.4%
inhibition [16]: 13.4%
inhibition [17]: 61.9%
inhibition [18]: -1.07%
inhibition [19]: 7.27%
inhibition [20]: 5.83%
